# Assay results: PMC4336329 (PLoS ONE, 2015)
# Out of some 310,000 compounds screened, about 14,000 (4.5%) showed an effect of 50% or more. The effect is printed as a negative number. The entries come from a sample that favours strong results as a whole.
# Biological target: human ether-à-go-go-related gene (hERG) potassium channel (human, UniProt Q12809)
# Assay: primary screen, population patch clamp on CHO cells stably expressing hERG; higher = less effect of the substance
# 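Also: peak tail current of the secondary pulse compared with the same well before compound.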
# Sequence of human ether-à-go-go-related gene (hERG) potassium channel (Q12809 whole entry, looked up): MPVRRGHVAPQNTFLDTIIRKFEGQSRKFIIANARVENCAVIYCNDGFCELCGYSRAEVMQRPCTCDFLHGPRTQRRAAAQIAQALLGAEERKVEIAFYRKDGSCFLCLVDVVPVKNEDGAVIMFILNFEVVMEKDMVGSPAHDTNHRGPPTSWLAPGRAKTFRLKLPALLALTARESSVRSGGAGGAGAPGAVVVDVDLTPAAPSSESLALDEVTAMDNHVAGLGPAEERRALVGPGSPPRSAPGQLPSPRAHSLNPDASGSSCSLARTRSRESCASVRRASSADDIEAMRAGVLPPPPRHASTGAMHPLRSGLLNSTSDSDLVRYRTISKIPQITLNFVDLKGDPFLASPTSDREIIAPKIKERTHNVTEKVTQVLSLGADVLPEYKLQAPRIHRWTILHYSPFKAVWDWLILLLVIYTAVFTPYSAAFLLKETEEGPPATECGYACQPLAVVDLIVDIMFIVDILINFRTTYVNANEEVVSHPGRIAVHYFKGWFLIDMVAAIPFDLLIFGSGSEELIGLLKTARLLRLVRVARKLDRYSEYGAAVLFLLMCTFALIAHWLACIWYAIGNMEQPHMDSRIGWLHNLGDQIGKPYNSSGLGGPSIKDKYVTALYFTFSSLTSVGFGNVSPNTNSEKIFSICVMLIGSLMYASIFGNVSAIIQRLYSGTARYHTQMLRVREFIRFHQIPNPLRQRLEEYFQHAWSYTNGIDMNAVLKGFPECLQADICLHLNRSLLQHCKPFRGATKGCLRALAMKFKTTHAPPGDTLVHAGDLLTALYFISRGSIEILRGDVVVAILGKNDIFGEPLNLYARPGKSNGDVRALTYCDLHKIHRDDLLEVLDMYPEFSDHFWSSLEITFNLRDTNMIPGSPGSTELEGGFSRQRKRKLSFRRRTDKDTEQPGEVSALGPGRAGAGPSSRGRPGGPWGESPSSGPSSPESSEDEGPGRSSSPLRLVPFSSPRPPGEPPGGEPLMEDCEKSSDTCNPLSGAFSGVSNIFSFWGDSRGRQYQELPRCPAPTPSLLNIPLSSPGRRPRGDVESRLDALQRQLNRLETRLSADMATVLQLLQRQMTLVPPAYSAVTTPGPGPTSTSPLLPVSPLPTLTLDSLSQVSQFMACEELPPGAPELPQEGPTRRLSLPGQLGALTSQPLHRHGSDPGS
row,Structure (SMILES),"hERG current change (%, negative = inhibition) at 10uM"
1,COc1ccc(-c2csc(N(Cc3ccccc3)C(=O)COc3ccc(Cl)cc3)n2)cc1,4.31%
2,CCN(Cc1ccccc1)CC(O)COC(c1ccc(OC)cc1)c1ccc(OC)cc1 (stereo not drawn),-75.1%
3,CC(NS(=O)(=O)c1ccc(Br)cc1)C(c1cccs1)N1CCN(C)CC1 (stereo not drawn),-53.2%
4,COCCCN1CC(=O)N2C(c3cccc(OC)c3)c3[nH]c4ccccc4c3C[C@H]2C1=O (stereo partly drawn),-14.3%
5,Cc1ccc2c(c1)C1CN(C)CCC1N2C(=O)COc1ccc(N(C)S(=O)(=O)c2cccs2)cc1 (stereo not drawn),-52.9%
6,CCc1nc(N2CCC(C)CC2)c2oc3ccccc3c2n1.Cl,5.55%
7,COCc1ccc(CN2CCC(C(=O)Nc3cccc(-c4cscn4)c3)CC2)o1,-18.9%
8,CC(=O)c1cccc(S(=O)(=O)N(C)C2CCN(C)CC2)c1.Cl,-2.43%
9,CCCc1[nH]n(-c2nc3ccccc3s2)c(=O)c1C=NCCN1CCOCC1,-34.5%
10,Cc1ccc(NC(=O)[C@H](NC(=O)[C@@H]2Cc3ccccc3CN2)c2ccccc2)cc1,-64.1%
11,CCOC(=O)c1c(NC(=O)COC(=O)Cc2ccccc2[N+](=O)[O-])sc(C(=O)N(C)C)c1C,-68.9%
12,CCOC(=O)C1=C(CS(=O)(=O)c2ccccc2)NC(=O)NC1c1ccccc1OCC (stereo not drawn),-4.89%
13,Cc1ccc(C(=O)NC2CCN(S(=O)(=O)c3ccc(F)cc3)CC2)cc1,11.6%
14,O=C1[C@@H]2[C@H](C(=O)N1Cc1cccnc1)[C@H]1C=C[C@@H]2C1,-3.89%
15,Cc1ccc2c(c1)nnn2C1CCN(CC(=O)NNC(=O)c2ccco2)CC1,37.1%
16,CN(C)C=Nc1ncc2c3ccccc3n(CCN(C)C)c2c1C#N,-15.7%
17,Cc1nonc1OCC(C)(COc1nonc1C)NC(=O)c1ccccc1,-6.59%
18,Nc1cc(C(=O)N/N=C/c2cccc([N+](=O)[O-])c2)n[nH]c1=O,7.18%
19,C=CCn1c2ccccc2c2nnc(SCc3ccc4nonc4c3)nc21,0.592%
20,Cc1ccccc1NC(=O)CN1C(=O)CSc2ccccc21,17.3%

row,Structure (SMILES),"hERG current change (%, negative = inhibition) at 10uM"
1,CCOC(=O)C1(CCc2ccccc2)CCN(Cc2cc(OC)c(OC)cc2OC)CC1,-77.4%
2,CCOC(=O)Cc1csc(NC(=O)C(C)c2ccc([N+](=O)[O-])cc2)n1 (stereo not drawn),-55.9%
3,O=C(N/N=C/c1ccoc1)c1cc(Br)ccc1O,14.2%
4,N#Cc1cn(-c2ccccc2)nc1-c1ccccc1,0.313%
5,COc1ccccc1NC(=O)/C(=C/c1cccs1)NC(=O)c1ccco1,-33.1%
6,O=[N+]([O-])c1ccc(-c2nn(-c3ccccc3)cc2/C=N/n2c(-c3ccncc3)n[nH]c2=S)cc1,19.4%
7,CC1(C)CC(CC(=O)Nc2ccccc2[N+](=O)[O-])C(=O)O1 (stereo not drawn),-1.77%
8,O=C(c1noc2c1CCCC2)N1CCCC(N2CCN(c3ccccc3F)CC2)C1 (stereo not drawn),-28%
9,O=C1C2C3C=CC(C3)C2C(=O)N1c1ccc(-c2nc3ccccc3o2)cc1 (stereo not drawn),15.6%
10,CC1CCCN(C(=O)C2CCN(c3nc(-c4ccccc4)nc4c3CCC4)CC2)C1 (stereo not drawn),-55.1%
11,Cc1cc(C)nc(CCNC(=O)c2cc(COc3c(F)cccc3F)on2)n1,4.72%
12,c1ccc(CNCc2ccc3c(c2)OCO3)nc1,11.2%
13,COc1ccc(NC(C)=O)cc1NS(=O)(=O)c1ccc2c(c1)OCCO2,21.4%
14,O=C(NC(=S)Nc1cc(S(=O)(=O)N2CCOCC2)ccc1N1CCOCC1)c1ccco1,-39.4%
15,Cc1nn(CC(=O)NCc2ccccc2)c(=O)c2cccn12,9.27%
16,COCCN(CC1CCCN(C2Cc3ccccc3C2)C1)C(=O)c1ccc(C(C)=O)cc1 (stereo not drawn),-78.6%
17,CN(C)c1cccc(C(=O)Nc2nnc(Cc3ccccc3)s2)c1,0.344%
18,C/C(=N\NC(=O)c1ccc(CN2CCOCC2)cc1)c1cccc([N+](=O)[O-])c1,-19.5%
19,CCCC(c1nnnn1Cc1ccc(F)cc1)N1CCN(C2CCCCC2)CC1.Cl (stereo not drawn),-62.4%
20,Cc1ccc(Nc2ccc(C(=O)O)cc2[N+](=O)[O-])cc1,15.1%

row,Structure (SMILES),"hERG current change (%, negative = inhibition) at 10uM"
1,Fc1cccc(Cl)c1-c1nnc2ccc(C(F)(F)F)cn12,10.9%
2,O=C(Nc1ccccc1)/C(=C/c1cccnc1)NC(=O)c1ccccc1,2.08%
3,COc1ccc(NS(=O)(=O)c2cccc(C(=O)NNC(=O)NCCCl)c2)cc1,20.3%
4,CCC(c1nnnn1Cc1cccs1)N1CCN(C2CCCC2)CC1.Cl (stereo not drawn),-22.3%
5,Cl.O=C(c1ccco1)N1CCN(CCCCOc2cccc3ccccc23)CC1,-62.4%
6,COc1ccc(C(=O)OCc2c(C)noc2C)cc1,12.9%
7,COc1ccc(CN2CCN(Cc3cccc(Oc4ccccc4)c3)CC2)c(OC)c1OC.O=C(O)C(=O)O,-58%
8,O=S(=O)(NCC(c1ccc2c(c1)OCO2)N1CCOCC1)c1ccc(F)cc1 (stereo not drawn),-6.81%
9,CCNC(=O)COc1ccc(-c2ccccc2)cc1,-19.4%
10,Cc1cc(C)cc(NC(=O)CSc2nc(=O)n(CCCN3CCOCC3)c3c2CCCC3)c1,-55.2%
11,O=C(CSc1nc2ccccc2s1)N/N=C/c1ccccc1C(=O)O,30.5%
12,CC(C)(C)C(=O)NC(=S)NNC(=O)c1sc2ccccc2c1Cl,5.79%
13,COc1cccc(-c2nn(-c3ccccc3)cc2CN(C)Cc2ccon2)c1,9.02%
14,CCCCCc1cc(=O)oc2c(C(CCN(CC)CC)c3ccc(OC)cc3)c(OC)cc(OC)c12 (stereo not drawn),-55.2%
15,CC[n+]1c(/C=C2/C=C(C)CC(C)(C)C2)sc2ccc(OC)cc21.Cc1ccc(S(=O)(=O)[O-])cc1,-68.7%
16,COc1ccc(C(=O)NCC(=O)N2CCN(c3ccc(F)cc3)CC2)cc1,-1.94%
17,CCCCCCCCCCCCCCCCn1cc[n+](C)c1.[Br-],-18.4%
18,CCSCCc1nnc(NC(=O)Nc2cccc(C(F)(F)F)c2)s1,15.2%
19,CCOc1cc(C(=O)Nc2ccc3c4c(cccc24)C(=O)N3CC)cc(OCC)c1OCC,-5.15%
20,Cc1ccccc1Nc1nc(N)nc(CSc2ccccc2)n1,-21%
